Laboratory results reported in PubChem BioAssay AID1863 (Southern Research Specialized Biocontainment Screening …, 2009).
Screen size: about 300,000 compounds; about 480 (0.16%) were called active.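 How the source made its calls: active means inhibition over 29.93%, a cutoff 3 SD above the screen mean, later confirmed by dose response; inconclusive means inhibition over 29.93% but no dose response follow-up; inactive means inhibition at most 29.93% or unconfirmed.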 Only a sample is shown. Results with a measured potency or affinity are listed apart.

Experiment: PhoP-dependent GFP reporter repression – Salmonella Typhimurium, primary screen (AID 1863);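 further: 0% = low Mg2+ inducing control and 100% = high Mg2+ repressing control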
Settings: S. Typhimurium PhoP-regulated promoter GFP reporter, 4 h; at 50 µM; hits give high values

inhibition, inactive:
COc1cccc(C(=O)Nc2cnc(NC(=O)c3ccco3)cc2C)c1 12.2%
C=CCN=C(NC#N)SCC(=O)c1cccc(OC)c1 -4.71%
O=C(NCCCn1ccnc1)/C(=C\c1ccc(Br)cc1)NC(=O)c1ccccc1F -5.42%
COc1cc(O)c(C(CC(=O)N2CCOCC2)c2cc(OC)c(OC)c(OC)c2)c(OC)c1 (stereo not given) -0.44%
CO[C@H]1C=CO[C@@]2(C)Oc3c(C)c(O)c4c(O)c(c5c(c4c3C2=O)NC2(CCN(CC(C)C)CC2)N=5)=NC(=O)C(C)=CC=C[C@H](C)[C@H](O)[C@@H](C)[C@@H](O)[C@@H](C)[C@H](OC(C)=O)[C@@H]1C -10.1%
CO[C@H]1C=CO[C@@]2(C)Oc3c(C)c(O)c4c(O)c(c(C=NN5CCN(C6CCCC6)CC5)c(O)c4c3C2=O)NC(=O)C(C)=CC=C[C@H](C)[C@H](O)[C@@H](C)[C@@H](O)[C@@H](C)[C@H](OC(C)=O)[C@@H]1C -1.76%
COc1ccccc1CNC(=O)C(=O)NCC1OCCN1C(=O)c1cccs1 (stereo not given) -7.58%
CCOc1ncccc1C(=O)NCCCSc1ccccc1 4.02%
COc1ccc(Cl)cc1/C=C(\C#N)C(N)=O -5.64%
Cc1ccnc(SCCn2c(N3CCCCC3)nc3c2c(=O)[nH]c(=O)n3C)n1 2.87%
CC(=O)Nc1ccc(S(=O)(=O)NCc2cc(=O)n(C)c(=O)n2C)cc1 1.8%
CCOc1cc(C2/C(=C(/O)c3ccc(OC(C)C)cc3)C(=O)C(=O)N2CCCOC)ccc1O (stereo not given) -4.64%
CCc1cc2c3c(c1)/C(=C1/SC(N)=NC1=O)C(=O)N3C(C)(C)C=C2C 2.08%
Cc1cc(C)cc(CN2C(=O)NC3(CCCCCC3)C2=O)c1 -9.68%
Oc1ccccc1CNCc1ccccc1 4.46%
CC(NCc1ccccc1O)c1ccccc1 (stereo not given) -3.45%
CN(C)S(=O)(=O)c1cccc(NC(=O)c2ccc(S(=O)(=O)N3CCCC3)cc2)c1 -7.11%
CC(C)OCCCNc1nc2c(-c3ccccc3)nnn2c2ccccc12 -3.07%
COc1cc(NC(=O)Cn2cnc(S(=O)(=O)N3CCC(C)CC3)c2)cc(OC)c1OC -7.04%
CC[C@H]1OC(=O)[C@H](C)[C@@H](O[C@H]2C[C@@](C)(OC)[C@@H](O)[C@H](C)O2)[C@H](C)[C@@H](O[C@@H]2O[C@H](C)C[C@H](N(C)C)[C@H]2O)[C@](C)(O)C[C@@H](C)C(=O)[C@H](C)[C@@H](O)[C@]1(C)O 6.93%
CC[C@H]1OC(=O)[C@H](C)[C@@H](O[C@H]2C[C@@](C)(OC)[C@@H](O)[C@H](C)O2)[C@H](C)[C@@H](O[C@@H]2O[C@H](C)C[C@H](N(C)C)[C@H]2O)[C@](C)(O)C[C@@H](C)C(=NOCOCCOC)[C@H](C)[C@@H](O)[C@]1(C)O 2.91%
CCOC(=O)N/N=C\c1cccc(OC)c1OC/C=C/c1ccccc1 1.25%
COc1ccccc1CN1C[C@@H]2C[C@@H](c3[nH]c4c(C)cccc4c3C)N3CCC[C@@]23C1=O -4.79%
CCOc1cccc(C(=O)NNC(=O)CCC(=O)O)c1 4.57%
NC(=O)c1ccccc1OCC(=O)N1CCCc2ccccc21 -3.13%
Clc1ccc2nc(C3CCN(Cc4ccccc4)CC3)[nH]c2c1 18.6%
Cc1ccc(CN2CCC(c3nc4ccc(Cl)cc4[nH]3)CC2)cc1 22.6%
COc1ccc(Oc2ncnc3sccc23)cc1 9.87%
Cc1cc(=O)oc2cc(OCC3CC(c4ccc(Br)cc4)=NO3)ccc12 (stereo not given) -2.2%
Cc1ccc(Cl)cc1NC(=O)C1C2CCC(O2)C1C(=O)O (stereo not given) -0.09%
Fc1cccc(/C=N/Nc2ccccn2)c1 10.3%
FC(F)(F)c1ccc(N/N=C/c2cccnc2)nc1 -0.8%
CCOc1cc(C2C(C(=O)c3ccccc3)=C(C(=O)OC)Nc3nnnn32)ccc1O (stereo not given) -7.95%
CCOc1ccc(NC(=O)Cn2c(=O)oc3cc(Cl)ccc32)cc1 -5.34%
O[C@@H](c1cc(C(F)(F)F)nc2c(C(F)(F)F)cccc12)[C@H]1CCCCN1 9.26%
CC(O)(c1ccccc1)C(c1ccccc1)C1CCCCN1 (stereo not given) 5.86%
OC(c1cc(C(F)(F)F)nc2c(C(F)(F)F)cccc12)C1CCCCN1 (stereo not given) -7.43%
FC(F)(F)c1cc(-c2ccccc2)nc(NC2CCCC2)n1 2.27%
Cc1ccccc1CN1[C@@H]2c3ccccc3C[C@@H]2OCCS1(=O)=O 5.91%
Nn1c(SCC(=O)Nc2ccc3c(c2)OCO3)nncc1=O -10%
Cc1cccnc1NC(=O)c1ccc2c(c1)OCO2 5.72%
O=[N+]([O-])c1ccc(O)c2ncccc12 -0.36%
O=[N+]([O-])c1ccc(O)c2cccnc12 4.87%
O=[N+]([O-])c1cccc2c(Cl)ccnc12 -15%
CN(Cc1cc([N+](=O)[O-])c2cccnc2c1O)C1CCCCC1 24.8%
O=[N+]([O-])c1cc([N+](=O)[O-])c2cccnc2c1Oc1ccccc1O 11.2%
O=[N+]([O-])c1ccc(Cl)c2cccnc12 2.44%
Nc1nonc1C(=O)NCCNC(=O)c1cccs1 17.7%
O=C(O)C1CCN(C(=O)COc2ccc3c4c(c(=O)oc3c2)CCCC4)CC1 4.17%
COc1ccc(N2CCN(c3oc(-c4ccco4)nc3C#N)CC2)cc1 26.4%
COc1cc(S(=O)(=O)n2ccnc2)ccc1Br -8.94%
O=C(NCC1CCCO1)C(C(=O)c1ccc(F)cc1)n1ccccc1=O (stereo not given) 2.45%
COc1ccc(S(=O)(=O)n2oc(=O)cc2-c2ccccc2)cc1 -4.7%
CCN(CC)C(=S)Nc1ccc([N+](=O)[O-])cc1 3.9%
Oc1ccc(Cl)cc1CNc1ccccn1 14.1%
Oc1ccc(Cl)cc1CNn1cnnc1 18.7%
O=C(c1cc2c(=O)oc3ccccc3c2s1)N1CCOCC1 2%
CCOC(=O)NCC(C#CCN(CC)CC)N(CC)CC (stereo not given) 4.11%
O=C(O)CSc1cc(NS(=O)(=O)c2ccc(Cl)cc2)c2ccccc2c1O -5.26%
O=C(O)CSc1cc(NS(=O)(=O)c2ccc(Br)cc2)c2ccccc2c1O 0.22%
CC(C)Oc1ccc(C(=O)OC(C)C(=O)Nc2nc(-c3cccc([N+](=O)[O-])c3)cs2)cc1 (stereo not given) 3.69%
COc1ccc(CN2C3CCC2CC(NC(=O)c2cccc(F)c2)C3)cc1 (stereo not given) 5.59%
NCC12CC3CC(C1)CC(c1ccc(Cl)cc1)(C3)C2 10.5%
Cc1ccc(C23CC4CC(CC(CN)(C4)C2)C3)cc1 26.1%
CCOC(=O)N1CCN(C(=O)c2ccc(NS(C)(=O)=O)cc2)CC1 12.6%
O=C(NCCc1ccccc1)c1ccc(-c2ccc(F)cc2)o1 0.73%
CCSc1nc(N2CCOCC2)c2ccccc2n1 -4.32%
COc1cc(NC(=O)Cn2ccsc2=N)c(C)cc1[N+](=O)[O-] 0.16%
CCc1ccc2[nH]c3nc(N/N=C/c4cccc(O)c4)nnc3c2c1 1.71%
CC(=O)N/N=C/c1c(C)[nH]n(-c2ccccc2)c1=O 3.32%
Oc1ccc(/C=N\Nc2nncc(-c3ccccc3)n2)cc1 1.9%
COc1ccc(S(=O)(=O)NCC(=O)N(CC(=O)NCc2ccco2)Cc2ccc(F)cc2)cc1 6.01%
c1ccc(Nc2ccccn2)nc1 -3.66%
Oc1ccccc1Nc1ccccn1 0.2%
CCCc1[nH]nc2c1C(c1ccc(OC)c(Cn3nnc4ccccc43)c1)C(C#N)=C(N)O2 (stereo not given) 6.36%
CC(C)(C)OC(=O)N1CCN(C(=O)c2[nH]cnc2C(=O)N[C@@H](Cc2ccccc2)C(=O)OCc2ccccc2)CC1 7.86%
COc1ccc(OC)c(N2C(N)=NC(N)=NC23CCCC3)c1 -1.52%
O=C(Nc1nnc(-c2cccs2)o1)c1cccc(C(F)(F)F)c1 -1.86%
COc1cccc(C(=O)Nc2nnc(-c3cccs3)o2)c1 8.85%
CCn1c(=N)n(CC(=O)c2ccc(Br)s2)c2ccccc21 9.45%
N=c1n(CC(=O)c2cccs2)c2ccccc2n1Cc1ccccc1 -1.64%
Cc1nc2ccc(S(=O)(=O)NCC(=O)Nc3cccc(F)c3)cc2s1 0.67%
Nc1c(Cl)ncnc1N/N=C/c1ccc2ccccc2n1 -18.8%
Nc1c(Cl)ncnc1N/N=C/c1ccncc1 -8.59%
Cc1cc(CNC(=O)C2CCC(=O)N(Cc3cccc(C(F)(F)F)c3)C2)no1 (stereo not given) 8.7%
Cn1c(=O)c(=O)n(C)c2cc(S(=O)(=O)N3CCN(c4cccc(C(F)(F)F)c4)CC3)ccc21 -8.38%
COc1cccc(N(CC(=O)NC(C)c2ccccc2)S(C)(=O)=O)c1 (stereo not given) -3.79%
Nc1nnc(CC(=O)N/N=C/c2ccccc2OCc2ccccc2F)s1 2.44%
CSCC[C@H](NC(=O)Nc1ccc(S(N)(=O)=O)cc1)C(=O)O -5.86%
COC(=O)[C@H](CCSC)NC(=O)Nc1ccc(C)cc1 -5.05%
